Screening data as filed in PubChem.
Most compounds without a hit are left out; they make up all but 4.8% or so of the library.
DAX1 inh-1: blocks DAX1 repression of SF-1 activated StAR promoter | inhibition, % at 6.8 µM | HEK293T StAR-luciferase reporter, SF-1/DAX-1 repression relief | hit rate 1.1% among 370,000 | AID 652010;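 active = inhibition above the mean over all tested compounds plus 3 SD, cut at about 3.6% in these data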;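 also: higher inhibition means more luminescence from relief of DAX-1 repression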
DAX1 inh-2: inhibitors of human orphan nuclear receptor DAX1 (NR0B1). P51843. HEK293 Gal4-DAX1 luciferase reporter, luminescence. inhibition, % at 6.75 µM. hit rate 0.99% among 340,000. AID 504766;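 active = inhibition above the mean over all tested compounds plus 3 SD, cut at about 4.2% in these data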;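 also: inhibition shows as a rise in luminescence from relieved DAX1 repression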
ssDAF-12 act: activators of S. stercoralis DAF-12 nuclear receptor; HEK293 ssDAF-12/GRIP1 lit1-tk-luc reporter, luminescence; % of 3 µM dafachronic acid response; activation, % at 6.8 µM; hit rate 1% among 370,000; AID 652126;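 active = activation above the mean over all tested compounds plus 3 SD, cut at about 0.9% in these data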
hcDAF12 agonist: activators of H. contortus DAF-12 nuclear receptor. AID 652067. activation, % at 6.8 µM. hit rate 1.4% among 370,000. HEK293 hcDAF-12 lit1-tk-luc reporter, luminescence; 0% DMSO, 100% Δ7-dafachronic acid;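 active = activation above the mean of all tested compounds plus 3 SD, cut at about 5.5% in these data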
Rev-erbA mod: Rev-erb alpha (human) modulation. Rev-erbα–FITC-DNA binding, fluorescence polarization, 90 min. activity, % at 10 µM. hit rate 0.79% among 370,000. AID 1259318;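 active = activity above about 14%, limit read from the data; passing the limit was not always enough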
Target sequence (P20393 whole entry, looked up): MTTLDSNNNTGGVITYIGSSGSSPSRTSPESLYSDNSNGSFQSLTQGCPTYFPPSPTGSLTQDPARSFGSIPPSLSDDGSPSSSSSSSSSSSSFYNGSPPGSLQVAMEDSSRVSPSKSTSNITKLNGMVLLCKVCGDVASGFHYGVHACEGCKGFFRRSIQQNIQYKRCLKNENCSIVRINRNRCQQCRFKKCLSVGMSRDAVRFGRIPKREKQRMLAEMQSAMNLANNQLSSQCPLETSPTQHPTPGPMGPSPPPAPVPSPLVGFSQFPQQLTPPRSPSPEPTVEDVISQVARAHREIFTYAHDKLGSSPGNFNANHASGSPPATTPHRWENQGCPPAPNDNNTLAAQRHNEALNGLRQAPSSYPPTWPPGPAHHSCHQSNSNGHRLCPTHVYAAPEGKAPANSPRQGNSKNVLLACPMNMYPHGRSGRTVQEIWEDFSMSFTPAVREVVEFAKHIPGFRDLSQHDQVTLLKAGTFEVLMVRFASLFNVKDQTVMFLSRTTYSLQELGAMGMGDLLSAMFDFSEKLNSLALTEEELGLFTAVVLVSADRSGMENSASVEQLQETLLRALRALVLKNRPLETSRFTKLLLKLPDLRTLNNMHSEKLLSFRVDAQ
hgDAF-12 ag: hgDAF-12 agonism, primary luciferase screen; HEK293 GAL4-hgDAF12 UAS-luciferase reporter, agonist luminescence; normalized to butyrate control; activation, % at 6.8 µM; hit rate 1.8% among 370,000; AID 687014;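 active = activation above a cutoff set at the mean of all screened compounds plus 3 SD, cut at about 10% in these data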
LXRb hcDAF ctr: LXR-beta agonism as hcDAF-12 counter-screen. shares compounds with hcDAF12 agonist. HEK293 Gal4-LXR tk-luc reporter, luminescence, 24 h; normalized: DMSO 0%, positive control 100%. activation, % at 6.8 µM. 3,400 tested, under 10 active. AID 743027;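 active = mean percent activation of the reporter above a cutoff set as the average over tested compounds plus their standard deviation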
hcDAF12 conf: confirmation of H. contortus DAF-12 agonists. shares compounds with hcDAF12 agonist. HEK293 hcDAF-12 lit1-tk-luc reporter, luminescence; % of Δ7-dafachronic acid response. activation, % at 6.8 µM. hit rate 61% among 3,400. AID 743032;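 active = mean activation across triplicate tests above the threshold derived from the earlier primary screen, cut at about 5.5% in these data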
A number is an active result; 0 = inactive; - = not tested or not shown.

SMILES	DAX1 inh-1	DAX1 inh-2	ssDAF-12 act	hcDAF12 agonist	Rev-erbA mod	hgDAF-12 ag	LXRb hcDAF ctr	hcDAF12 conf
c1cncc(Nc2nc(-c3ccncc3)cs2)c1	0	0	0	0	0	0	-	-
Cn1c(=O)c2c(nc(SCCN3CCOCC3)n2Cc2ccc(F)cc2)n(C)c1=O	0	4.4	0	7.8	0	0	0	7.5
COc1cc(-c2nnc(-c3ccccc3)o2)cc(OC)c1OC	0	0	0	0	0	0	-	-
Cc1ccc(/C=C/C(=O)Nc2ncc(C)s2)o1	0	0	0	7.2	0	0	0	0
Cn1cc(C2CC(c3ccccc3)=NN2C(=O)c2ccccc2)c2ccccc21 (stereo not given)	0	0	0	7.9	0	0	0	0
CN(C)c1cccc(/C=C(\C#N)c2ccccc2)c1	0	0	1.2	7.1	0	19.0	0	9.0
COc1ccc(NCC(=O)N/N=C/C=C\c2ccccc2)cc1	0	0	0	7.6	0	0	0	0
COc1ccc(-c2nc3ccccc3nc2-c2ccc(OC)cc2)cc1	0	0	0	0	0	0	-	-
C/C(=N\Nc1nc2ccccc2[nH]1)c1ccccn1	0	0	0	0	0	0	-	-
COc1ccc(-n2c(SCC(=O)Nc3cc(C)c(NC(=O)c4ccccc4)cc3OC)nnc2-c2ccccc2F)cc1	0	-	0	0	0	0	-	-
Cc1cccc(-c2cc3c(N=O)c4ccccc4c-3n[nH]2)c1	3.9	6.9	1.2	12.1	0	17.0	0	16.6
C=CCN1C(=O)[C@@H](CC(=O)NCc2ccccc2)[C@]2(C(=O)OC)CCCCC=C12	0	-	0	0	0	0	-	-
Cc1ccc2c(Cl)c(C(=O)NCCc3ccccc3)sc2c1	0	0	0	0	0	0	-	-
O=C(Nc1ccccc1)n1cc(-c2ccccn2)c(N2CCOCC2)n1	0	0	2.2	7.2	0	0	0	0
Cc1ccc(-c2cc(C(F)F)n3ncc(C(=O)N4CCCc5ccccc54)c3n2)cc1	0	0	0	6.6	0	0	0	0
CCC1C(=O)NCCN1C(=O)c1cc(COc2cc(C)ccc2C)on1 (stereo not given)	0	0	0	0	0	0	-	-
C/C(=N\Nc1nc2ccccc2[nH]1)c1cc2ccccc2o1	0	0	0	7.4	0	0	0	8.7
O=C(Nc1ccc(F)cc1Cl)c1ccc2c(=O)n3c(nc2c1)CCCCC3	0	0	0	0	0	0	-	-
Cc1cc(NS(=O)(=O)C2CCN(C(=O)Cc3ccc(Cl)c(Cl)c3)CC2)no1	0	-	0	0	0	0	-	-
O=C(NC(=S)N1CCCc2ccccc21)c1ccc(Cl)cc1	0	0	0	7.9	0	0	0	9.2
CC(C)(C)c1ccc(S(=O)(=O)NCC2CCN(C(=O)C(=O)c3cccs3)CC2)cc1	0	-	0	0	0	0	-	-
CC(=O)Nc1cccc(NC(=S)Nc2cccc3ccccc23)c1	0	0	0.9	7.6	0	0	0	0
O=C(O)c1cc(-c2c[nH]c3ccccc23)nc2cc3ccccc3cc12	0	-	1.6	8.7	0	0	0	9.0
CC(=O)C1=C(O)C(=O)N(CCc2ccccc2)C1c1ccccc1[N+](=O)[O-] (stereo not given)	0	0	0	7.3	0	0	0	0
Cc1cccc(/C(N)=N/OC(=O)c2cccc3ccccc23)c1	0	0	0.9	7.0	0	0	0	6.3
COc1cccc(/C=C2\CC3(OC(=O)c4ccccc4)CCCN2C3)c1 (stereo not given)	0	-	0	0	0	0	-	-
O=C(c1cc(COc2ccc(F)cc2F)on1)N1CCN(C(=O)c2ccco2)CC1	0	0	0	0	0	0	-	-
CC(C)c1ccc(Nc2nc(CC(=O)O)cs2)cc1	0	0	0	9.4	0	21.8	0	6.0
CC(=O)Oc1ccc(-c2csc(Nc3cccnc3)n2)cc1	0	0	0	0	0	0	-	-
C/C(Cn1nnc([N+](=O)[O-])n1)=N\NC(=O)c1ccccc1	0	0	0	0	-	0	-	-
